Experimental data: PubChem BioAssay (NCI)
The panel holds about 79,000 compounds, 15% with a hit somewhere; the sample as a whole holds those more often. Unmarked numbers belong to inactive results. Active and inactive are the calls of the source. No stated cut-off is given here; in the data, active means growth inhibition above about 70%; inactive means the rest.

Columns and labels:
[1] = NCI Yeast Anticancer Drug Screen. Data for the rad50 strain (AID 155);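 further: 0% = growth of vehicle-only cultures of the same strain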; details: S. cerevisiae rad50 strain growth inhibition; at 50.0 µM; active compounds read high
Procedure, shortened: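 DNA repair mutant yeast, compound exposure, growth read-out; inhibition is taken relative to vehicle.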

[2] = NCI Yeast Anticancer Drug Screen. Data for the mec2-1 strain (AID 157); details: S. cerevisiae mec2-1 strain, at 50.0 µM, active compounds read high
Procedure, shortened: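 Vehicle-treated cultures served as reference for growth inhibition of compound-exposed mec2-1 yeast.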

[3] = NCI Yeast Anticancer Drug Screen. Data for the sgs1 mgt1 strain (AID 161);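 further: 0% = growth of cultures given vehicle only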; details: S. cerevisiae sgs1 mgt1 strain, at 50.0 µM, active compounds read high
Procedure, shortened: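 Genetically altered yeast, compound exposure, growth inhibition relative to vehicle.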

[4] = NCI Yeast Anticancer Drug Screen. Data for the cln2 rad14 strain (AID 165);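 further: 0% = growth equal to vehicle treated cultures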; details: S. cerevisiae cln2 rad14 strain, at 50.0 µM, active compounds read high
Procedure, shortened: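 Each compound was tested on cln2 rad14 yeast. Inhibition of growth was calculated against vehicle-exposed controls.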

[5] = NCI Yeast Anticancer Drug Screen. Data for the bub3 strain (AID 167); details: S. cerevisiae bub3 mutant strain, at 50.0 µM, active compounds read high
Procedure, shortened: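 In this screen, a yeast mutant lacking normal mitotic checkpoint function is challenged with compound. Relative growth versus vehicle gives the inhibition value.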

[6] = NCI Yeast Anticancer Drug Screen. Data for the mlh1 rad18 strain (AID 175); details: S. cerevisiae mlh1 rad18 strain growth inhibition; at 50.0 µM; active compounds read high
Procedure, shortened: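 Vehicle-treated cultures served as the reference for growth inhibition in a yeast strain carrying DNA damage repair alterations exposed to each compound.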

| SMILES | growth inhibition [1] | growth inhibition [2] | growth inhibition [3] | growth inhibition [4] | growth inhibition [5] | growth inhibition [6] |
| --- | --- | --- | --- | --- | --- | --- |
| c1ccc(C2=Nc3ccccc3C(c3ccccc3)=Nc3ccccc32)cc1 | 1.05% | 3.7% | -8.95% | -18.5% | -1.8% | 2.05% |
| NC(=O)N/N=C/c1cccc(O)c1O | 6% | -6.2% | -24.7% | -10.2% | -2.9% | 5.75% |
| Cn1c(-c2ccc(-c3cc(-c4cccs4)c(-c4cccs4)n3C)cc2)cc(-c2cccs2)c1-c1cccs1 | 11.7% | -15% | 14.8% | -16.9% | 1.55% | 17.8% |
| Cc1ccccc1/C=N\NC(=O)CCCC(=O)N/N=C/c1ccccc1C | -8.9% | 2.5% | -25.5% | 8.7% | 24.4% | -9.4% |
| O=C(ON=C1c2ccccc2C(Br)C(Br)c2ccccc21)c1ccccc1 (configuration not stated) | 38% | 16.9% | 35.7% | 17.6% | 49% | 30.6% |
| Brc1cc2ccccc2nc1-c1ccccc1 | -2.3% | -7.95% | 1% | -23.4% | 5.05% | 10.1% |
| CC[O-].CC[O-].O=C([CH-]C(=O)c1ccccc1)CCCCCCC(=O)[CH-]C(=O)c1ccccc1.[Ti+4] | -39.5% | -13.7% | -33.5% | -4.7% | 4.95% | -17.7% |
| Cc1cc(C)c2nc3c(c(C(O)C4CCCCN4)c2c1)CC/C3=C\c1ccc(Cl)cc1 (configuration not stated) | -28.8% | -22.4% | 16.9% | -7.75% | -23.9% | -4.75% |
| CCCCOC(=O)NC(=O)c1cn(CCCOC(=O)CCCCCCCCC(=O)OCCCn2cc(C(=O)NC(=O)OCCCC)c(=O)[nH]c2=O)c(=O)[nH]c1=O | -23.2% | -28.2% | -32.8% | 5.05% | -5.85% | -35.9% |
| O=C1NN(c2ccccc2)CCO1 | -2.45% | -3.2% | -5.25% | -18.6% | 0.1% | 2.15% |
| CC1(C)C(OS(C)(=O)=O)C(C)(C)C1OS(C)(=O)=O (configuration not stated) | 3.75% | -20.6% | 13.7% | 9.45% | 8.4% | -12.9% |
| CCC1C(C)C=CN1c1nc(N)nc(NS(=O)(=O)c2cc(C)c(Cl)cc2S)n1 (configuration not stated) | -18.2% | 2.5% | 17.7% | -1.9% | 4.3% | 12.2% |
| NC(Cc1c[nH]c2ccc([N+](=O)[O-])cc12)C(=O)O (configuration not stated) | 15.9% | -28.6% | -24.8% | 2.45% | -48.6% | -7.7% |
| NC(=S)N/N=C1\C(=O)NC(=O)C1c1ccccc1 (configuration not stated) | 4.75% | 1.4% | 3.45% | 0.45% | 15.6% | 6.95% |
| CCON=C1C(C)(C)C(C)(C)C(C)(C)C1(C)C | -13.4% | 0.2% | -24.6% | 37.4% | -16.1% | -2.05% |
| CC(=O)OC1CC2CC3C(C)CCC3(C2(C)C)C1(C)O (configuration not stated) | -12.9% | -0.25% | -0.7% | 0.7% | 11.4% | -11.5% |
| CN1CCCCC(C#N)(c2ccccc2)CC1 (configuration not stated) | -5.25% | 14.1% | 7.85% | -2.2% | 0.8% | 21.4% |
| O=c1c2c(-c3ccccc3)onc2n(-c2ccccc2)c(=O)n1-c1ccccc1 | -20.4% | 4.5% | 13.2% | -10.6% | -4.2% | 36.5% |
| COC(=O)Nc1ccc(C)cc1[N+](=O)[O-] | 5.5% | -8.75% | -13.4% | -50.4% | 6.4% | -0.6% |

| SMILES | growth inhibition [1] | growth inhibition [2] | growth inhibition [3] | growth inhibition [4] | growth inhibition [5] | growth inhibition [6] |
| --- | --- | --- | --- | --- | --- | --- |
| O=C1C(=O)c2ccccc2C(O)=C1c1ccccc1 | 28.6% | 22.8% | 47.2% | 7.75% | 5.6% | 51% |
| O=C(NCCCCl)c1c(O)c2ccccc2[nH]c1=O | 58.8% | 25.5% | 52% | 18.1% | 46.2% | 27.8% |
| CCCNCC(O)c1cc(C(F)(F)F)nc2c(C(F)(F)F)cccc12 (configuration not stated) | 29.4% | -0.15% | 2.25% | -25.4% | 0.6% | 19.1% |
| N#Cc1c(C#N)c(-c2ccco2)n(/N=C/c2ccco2)c1N | 4.55% | 0.6% | -34.5% | -6.75% | -25.8% | -37.4% |
| c1ccc2c(c1)Cc1c(Cc3csc4ccccc34)ccc3cccc-2c13 | -14.2% | -22.4% | -4.1% | 13.3% | -5% | -15.2% |
| CC1=NCCN1CCN | 20.6% | -17.2% | 23.8% | 12.9% | 13.6% | 23.6% |
| Cc1ccc(CNC(=S)NC2CCCCC2)cc1C | 87.6% (active) | 96% (active) | 94.2% (active) | 83.5% (active) | 90% (active) | 96.3% (active) |
| O=C(Nc1ccc(Cl)cc1)Nc1nnc2nc(C3(c4nc5nnc(NC(=O)Nc6ccc(Cl)cc6)n5[nH]c4=O)Cc4ccccc4C3=O)c(=O)[nH]n12 | 29.5% | -1.6% | 8.3% | 12.9% | 8.75% | 2.3% |
| O=C1c2ccccc2CC12CCC1(CC2)OCCO1 | -14% | -1% | 3.55% | 26.6% | -12.5% | -23.6% |
| NCCCNCCCCNCCCNCc1c2ccccc2c(CNCCCNCCCCNCCCN)c2ccccc12 | 90.7% (active) | 93.1% (active) | 93.2% (active) | 91.9% (active) | 91.8% (active) | 90.8% (active) |
| CCn1c(=O)c2nc(SC)sc2n(-c2ccc(C)cc2)c1=O | -21.2% | -0.6% | -5.7% | 9.7% | 2% | 20.9% |
| CC(SC(=S)Nc1ccc(Cl)cc1)C(=O)O (configuration not stated) | 39.5% | 1.15% | 24.8% | -42% | 4.8% | 12.3% |
| c1ccn2cncc2c1 | 17% | 17% | 13.1% | 23.1% | 20.7% | 15.1% |
| C=CCSC(=S)NC | -6.2% | -7.5% | -2.7% | 10.2% | -0.9% | 8.4% |
| C=C1c2nc3ccccc3n2C=C(c2ccc(Cl)cc2)N1c1ccc(OC)cc1 | -3.95% | 23.4% | 19.8% | 11.4% | 7.7% | 40.2% |
| O=C(O)CNC(=O)c1ccc2cc(C(=O)N3CC(CCl)c4ccc([N+](=O)[O-])cc43)[nH]c2c1 (configuration not stated) | -6.45% | -4% | -3.95% | -0.1% | -34.3% | -35% |
| CC(I)CNc1ccc(C(=O)O)c(O)c1 (configuration not stated) | 3.7% | -4.9% | 6.15% | 1% | 11.6% | -11.9% |
| C/C(=N/NC(=S)N1CCCCCC1)c1ccccc1O | -63.5% | -40.4% | 5.6% | 45.4% | -12.8% | 34.8% |
